Inconclusive results are not listed. A number with no mark means an inactive call. Active and inactive are the calls of the source. Calls come from the whole dose curve.
Test: qHTS assay to identify small molecule antagonists of the sonic hedgehog signaling (Shh) pathway (AID 1259369); note: nearly all actives have a fitted effect of over 45% in size
Settings: NIH/3T3 Gli1-Luc reporter, Shh antagonist, luminescence 24 h; series mostly up to 92.4 µM; activity change, negative = inhibition: at the top concentration
How it was run: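 Antagonist mode: compound added to 3T3 Gli1-Luc cells followed by conditioned-medium stimulation, 24 h at 37 C, 5% CO2. Inhibition taken as loss of Gli1-driven luciferase luminescence.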
% is set by controls: 0 for no effect and ±100 for the full control effect; potency is the fitted concentration of half-maximal effect.

SMILES	activity change, negative = inhibition	Potency
COc1ccnc(CS(=O)c2nc3ccc(OC(F)F)cc3[nH]2)c1OC (stereo not given)	-25.7% [at 42.5 µM]	
O=C(O)c1ccc(S(=O)(=O)O)cc1C(=O)O	6.85%	
COS(=O)(=O)C(F)(F)F		14.3 µM (active)
OCCNCc1ccccc1	66.7%	
CCOCC(O)COc1ccc(NC(=O)CC[S+](C)C)cc1 (stereo not given)	6.78% [at 42.5 µM]	
CC(=O)c1cccc([N+](=O)[O-])c1	11.2%	
CCCCC1=NC2(CCCC2)C(=O)N1Cc1ccc(-c2ccccc2-c2nn[nH]n2)cc1	-14.5% [at 42.5 µM]	
CCCCCCCN	9.07%	
CC(CC=O)c1ccccc1 (stereo not given)		54.5 µM (active)
CCOC(=O)C(=O)CCc1ccccc1	25% [at 42.5 µM]	
C[N+](C)(C)CCOC(=O)CCC(=O)OCC[N+](C)(C)C	0.521% [at 42.5 µM]	
CCCCCCCCO[C@@H]1O[C@H](CO)[C@@H](O)[C@H](O)[C@H]1O	-2.78%	
c1cc(CCCc2ccncc2)ccn1	-26.5%	
CCOC(=O)Cc1cccc2ccccc12	10.5%	
CCO[C@H](Cc1ccc(OCCc2ccc(OS(C)(=O)=O)cc2)cc1)C(=O)O	10.9% [at 42.5 µM]	
Cc1cc(C(=O)O)ccc1[N+](=O)[O-]	0%	
CCN(CC)CCNC(=O)c1cc(Br)c(N)cc1OC	12.8% [at 42.5 µM]	
OC[C@H]1O[C@@H](OCCc2ccc(O)cc2)[C@H](O)[C@@H](O)[C@@H]1O	13.6% [at 42.5 µM]	

SMILES	activity change, negative = inhibition	Potency
C=C1[C@H]2CC[C@@H]3[C@H]2C(C)(C)CCC[C@]13C	-6.61%	
C=CCOc1ccccc1OCC(O)CNC(C)C (stereo not given)	-1.71% [at 42.5 µM]	
CCOC(=O)c1cccnc1	10.4% [at 42.5 µM]	
NCC(=O)O	20.6% [at 19 µM]	
CN1Cc2cc(C(=O)N3CCC(C4CCNCC4)CC3)ccc2NC(CC(=O)O)C1=O (stereo not given)	16.9% [at 42.5 µM]	
CCN(CC)CCOC(=O)C(c1ccccc1)C1CCCCC1 (stereo not given)		15 µM (active)
O=C1C(O)=C(O)C(=O)C(O)=C1O	26.9% [at 42.5 µM]	
Cc1[nH]c(C)c(Cl)c(=O)c1Cl	33.7% [at 19 µM]	
O=C(O)CNCC(=O)O	8.21% [at 8.39 µM]	
O=C(CS)Nc1ccccc1	1.69% [at 42.5 µM]	
NCC(=O)CCC(=O)O	19.1% [at 42.5 µM]	
Cc1ncc(CO)c(C=O)c1O	18.8% [at 42.5 µM]	
O=C1CCCCCCCCCCCC(=O)OCCO1	-24.3%	
CCOc1ccc(O)cc1		15.4 µM (active)
NCCCN1CCOCC1	-2.64%	
CCCCCCCCCCCCCCCCOS(=O)(=O)O	24.8% [at 42.5 µM]	
NCc1ccccc1Sc1ccccc1CO	23.2% [at 42.5 µM]	
